HT1080NT lethal: qHTS for induction of synthetic lethality in tumor cells producing 2HG: qHTS for the HT-1080-NT fibrosarcoma cell line; HT-1080-NT fibrosarcoma viability, CellTiter-Glo ATP luminescence, 48 h; Potency, µM (highest dose often 46.1 µM), without a hit: top-dose activity, negative = less viability, hits mostly cytotoxic; 360,000 compounds, 1.6% hits; AID 686970, 2013;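 note: NT is the 2HG producing partner of a matched IDH1 knockdown line; potency is the fitted concentration of half-maximal effect; 0% = DMSO-treated cells and -100% = media-only wells without cells; nearly all actives have a fitted effect of over 55% in size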
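Toxicity toward the 2HG-producing NT line was scored as %Activity, normalised to DMSO and no-cell wells, from CellTiter-Glo luminescence after 48 hours' treatment.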
IL1B secr inh: qHTS for Inhibitors of Inflammasome Signaling: IL-1-beta AlphaLISA Primary Screen; THP-1 LPS/ATP IL-1B secretion, AlphaLISA, 16 h; hits give low values; activity change, % at 57.5 µM; 360,000 compounds, 4.7% hits; AID 743279, 2014; in the data active = activity change below about -50%; inconclusive = mostly about -30% to -49%
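Secreted IL-1B measured by AlphaLISA bead assay after 16 h compound exposure of THP-1 cells; compounds (final up to 57.5 uM) added 1 h before LPS (250 ng/mL) and ATP (1.25 mM) stimulation; lower signal means less secretion.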
TDP1 cell CPT: qHTS for Inhibitors of human tyrosyl-DNA phosphodiesterase 1 (TDP1): qHTS in cells in presence of CPT; chicken DT40 Tdp1-/-;hTDP1 cells + 20 nM CPT, ATP luminescence, 48 h; AID 686979, 2013; Potency, µM (top dose mostly 46.2 µM), inactives show at the highest dose activity change, negative = growth inhibition, most hits filed as inhibitors; 420,000 compounds, 12% hits; note: potency is the fitted concentration of half-maximal effect; nearly all actives have a fitted effect of over 55% in size
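Chicken DT40 Tdp1-/- cells stably complemented with human TDP1 were seeded at 400 cells/well in medium containing 20 nM camptothecin, exposed to pin-transferred compounds, and grown at 37 °C for at least 48 hr. Viability was read as ATP luminescence.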
HT1080 IDH1KD tx: qHTS for induction of synthetic lethality in tumor cells producing 2HG: qHTS for the HT-1080-IDH1KD cell line; 360,000 compounds, 2% hits; Potency, µM (highest dose often 46.1 µM), for the others: at the highest dose activity, negative = toxicity, most hits filed as cytotoxic; HT-1080 IDH1 knockdown viability, ATP luminescence, 48 h; AID 686971, 2013;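 note: potency is the fitted concentration of half-maximal effect; 0% = DMSO wells and -100% = cell-free medium wells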
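CellTiter-Glo luminescence after 48 h compound exposure at 37 degrees C of IDH1-knockdown HT-1080 cells in 5% FBS RPMI. %Activity scaled between DMSO wells and cell-free media wells, with curves fitted and assigned curve classes.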
DT40 TDP1 no CPT: qHTS for Inhibitors of human tyrosyl-DNA phosphodiesterase 1 (TDP1): qHTS in cells in absence of CPT; DT40 Tdp1-/- hTDP1 cells, no CPT, ATP luminescence, 48 h; Potency, µM (titrated, usually from 46.2 µM), inactives show at the top dose activity change, negative = growth inhibition, actives largely listed as inhibitors; 420,000 compounds, 15% hits; AID 686978, 2013; note: potency is the fitted concentration of half-maximal effect; nearly all actives have a fitted effect of over 55% in size
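A cellular qHTS used chicken DT40 cells lacking endogenous Tdp1 but carrying stably transfected human TDP1. Compounds were applied without camptothecin, and cell growth kinetics were judged by ATP-dependent luminescence after ≥48 hr.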
Numbers without * were called inactive; ? = inconclusive; . = not tested or not shown; [ ] = remark or other dose. Hits are enriched below; roughly 19% of the tested compounds scored in any of these assays. Unless noted, calls come from the whole dose curve; as a rule, active = well fitted curve in the direction sought with a large enough effect; inconclusive = small, poorly fitted or top-dose-only effect, or another doubt; inactive = no such curve, though single readings can be large; an effect the other way counts as inactive or inconclusive. Unless noted, % is set by controls: 0 for no effect and ±100 for the full control effect.

SMILES | HT1080NT lethal | IL1B secr inh | TDP1 cell CPT | HT1080 IDH1KD tx | DT40 TDP1 no CPT
COc1ccc(C2c3c(-c4ccccc4)n[nH]c3C(=O)N2c2ccc(C(=O)O)cc2)c(OC)c1 (stereo unspecified) | . | . | -0.1% | . | -1.7%
C[C@H]1COC(=O)[C@H](NC(=O)OCC2c3ccccc3-c3ccccc32)C/C=C\C[C@H](CC(=O)N(CCO)Cc2ccccc2)C(=O)N1 | -11.3% | 7.4 | 9.2µM* | -12.1% | 9.2µM*
c1coc(Cn2c(SCc3nc4ccccc4[nH]3)nnc2-c2cnccn2)c1 | -16.8% | 10.5 | ? | -3.1% | 23.1µM*
Cc1coc2cc3oc(=O)c(CCC(=O)NCCN4CCOCC4)c(C)c3cc12 | -5.6% | -8.3 | ? | -0.7% | ?
CCN(CC)S(=O)(=O)c1ccc(C)c(NS(=O)(=O)c2cc(/C=C/C(=O)O)cc(OC)c2OC)c1 | 17.5% | 10.3 | -7.4% | 9.3% | -17.1%
O=S(=O)(c1cnc(Cl)c(Br)c1)N1CCCCCC1 | 10.1% | -103.7* | -2.4% | -2.2% | -28.7%
COc1ccc(C(=O)C2CCCN(Cc3c(F)ccc(F)c3F)C2)c(OC)c1 (stereo unspecified) | 4.6% | -65.5* | 18.5% | -6.7% | ?
COc1cc(OC)nc(Nc2nc(C(N)c3ccccc3)cs2)n1 (stereo unspecified) | -22.3% | -56.2* | ? | -11.8% | ?
Cc1ccc(NC(=O)NNC(=O)Cn2nc(-c3ccccc3)c(-c3ccccc3)c(C#N)c2=O)cc1 | 4.61µM* | 73.5 | ? | 5.17µM* | ?
CCN(c1ccc(OC)cc1)S(=O)(=O)N1CCCC(C(=O)NCc2ccc(OC(C)C)cc2)C1 (stereo unspecified) | -0.1% | 16.4 | 20.6µM* | 0.2% | 14.6µM*
O=c1c2cccnc2n(Cc2ccccc2F)c(=O)n1Cc1ccccc1Cl | . | . | -8.9% | . | -27.3%
CCN(CC)C(=O)Cn1ncc2c1-c1ccccc1OC2 | -4.3% | 0.0 | -2.6% | -0.2% | ?
CCOC(=O)C1CCCN(S(=O)(=O)c2cnc(Cl)c(Br)c2)C1 (stereo unspecified) | -0.8% | -8.1 | ? | 0.0% | ?
CC(C)(C)OC(=O)NCCc1nnc(S(=O)(=O)Cc2ccc(Cl)cc2Cl)o1 | 18.4µM* | -117.8* | 1.64µM* | 16.4µM* | 2.59µM*
COc1cc(C2(c3ccc(O)c(OC)c3)C(=O)N(C)c3ccc(C)cc32)ccc1O | -11.8% | 7.3 | -7.2% | -3.3% | ?
CC(=O)[C@H]1[C@H]([C@H](O)[C@H](O)CO)O[C@](O)(C(=O)O)C[C@@H]1O | 2.3% | 22.5 | 6.3% | 3.9% | -6.1%
O=C(CCCOc1ccc(Br)cc1)Nc1ccc(S(=O)(=O)N2CCOCC2)cc1 | ? | ? | ? | ? | 16.4µM*
CN(CC(=O)N1CCN(Cc2ccccc2)CC1)C(=O)Cc1cccc2ccccc12 | 7.4% | 0.0 | 13µM* | 0.1% | 13µM*
NC(Cc1ccc(C(F)(F)F)cc1)c1csc(Nc2cc(Oc3ccccc3)ncn2)n1 (stereo unspecified) | ? | -88.9* | ? | ? | ?
O=C(Nc1ccc(Oc2cccnc2)cc1)C1CCN(Cc2ccccc2F)CC1 | 1.6% | -9.9 | ? | -1.4% | ?
COc1cc(C)c(Br)cc1S(=O)(=O)N1CCCC1 | -6.0% | 17.4 | -9.4% | -1.2% | ?
Cc1cc(Cl)ccc1NC(=S)NCCc1ccc(Cl)cc1 | ? | -20.3 | ? | ? | ?
COC(=O)CSc1cc([N+](=O)[O-])cc2c1c(C1OCCO1)nn2-c1ccccc1 | -1.2% | 18.4 | 1.3% | 5.6% | -0.6%
c1ccc(CNc2nc(NCc3cccs3)nc3ccsc23)cc1 | ? | -57.1* | 18.4µM* | ? | 11.6µM*
Cc1cccc(Cn2ncc(Cl)c(Cl)c2=O)c1 | 12.6µM* | -102.4* | 11.6µM* | 7.08µM* | 9.2µM*
SMILES | HT1080NT lethal | IL1B secr inh | TDP1 cell CPT | HT1080 IDH1KD tx | DT40 TDP1 no CPT
CCOC(=O)C[N+](CC)(CC)CC#Cc1ccccc1 | 5.6% | 22.1 | 8.6% | 0.0% | -7.2%
CC(=O)N1c2ccc(S(=O)(=O)NCCC(=O)NCc3ccc(Cl)cc3)cc2CC1C (stereo unspecified) | -11.7% | -0.9 | ? | -11.2% | 14.6µM*
CC1(C(=O)NCc2ccccc2Br)CCN1C(=O)C1(c2ccc(Cl)cc2)CC1 (stereo unspecified) | 3.2% | -28.1 | ? | -0.9% | ?
O=C(Cc1ccccc1)Nc1sc2c(c1C(=O)Nc1cccc(Cl)c1)CCCCC2 | . | . | -21.6% | . | -18.2%
O=C(c1cc(COc2ccc3ncccc3c2)on1)N1CCC[C@H]1CO | ? | -16.3 | 6.51µM* | -21.6% | 8.2µM*
COc1ccc(-c2c(C)oc3c(CN4CCN(C)CC4)c(O)ccc3c2=O)cc1 | -0.9% | -13.5 | -0.9% | 1.3% | -18.8%
CCOC(=O)c1ccc(NC(=S)NNC(C)(C)C)cc1 | -3.4% | 0.0 | 5.8µM* | 12.4% | 5.8µM*
COc1ccc2oc(=O)c(-c3csc(Nc4cccc(O)c4)n3)cc2c1 | ? | -79.3* | ? | ? | 16.4µM*
CN(C(=O)Cn1nnc(-c2cccnc2)n1)C1CCCCC1 | -2.0% | -13.8 | -0.5% | -0.7% | 6.0%
COc1ccc(-n2nc3c(N4CCC(C(=O)NCCc5ccccc5C)CC4)nnc(C)c3c2C)cc1 | -1.2% | -82.8* | ? | -10.8% | 16.4µM*
CCn1c(-c2ccccc2F)nc2cc(NC(C)=O)cc(C(=O)N3CCCCC3c3nccn3C)c21 (stereo unspecified) | . | . | 2.3%[9.04 µM] | . | -1.0%
CCN(CC(=O)NC(C)(C)C)C(=O)COc1c(Cl)cc(Cl)c2ccc(C)nc12 | 6.2% | 0.0 | 23.1µM* | -23.9% | 13µM*
Cc1cccc(C)c1N1CCN(C(c2cc3ccccc3o2)c2nnnn2C(C)(C)C)CC1 (stereo unspecified) | 3.9% | 9.4 | 14.6µM* | ? | ?
CC(C)c1ccc(C(C)NC(=S)NC2CCCCC2)cc1 (stereo unspecified) | -3.3% | 0.0 | 18.4µM* | -1.3% | 4.61µM*
N#Cc1cc2c([nH]c1=S)CCCC2 | 16.0% | 29.2 | 2.4% | 16.4% | -4.4%
O=S(=O)(c1ccc(=S)[nH]c1)N1CCCC1 | -7.3% | 7.3 | ? | -0.9% | ?
CCC(=O)N1CCc2cc(Br)cc(S(=O)(=O)N3CCN(c4ccc(C)cc4)C(C)C3)c21 (stereo unspecified) | . | . | 9.0% | . | -6.3%
